We go through eight compounds from the supplement of paper PMC7057948, “A genome-wide approach for identification and characterisation of metabolite-inducible systems” (Nature Communications, 2020).

Details in all cases: inducer concentration 5 mM; 6 h; Cupriavidus necator H16; minimal medium + 0.4% gluconate
Assay [1] deals with AcoR/P_H16_RS19445 acetoin biosensor (pEH052). The assay is described as follows: relative induction of RFP reporter vs primary effector (background-corrected); higher = stronger activation of the biosensor. How it is done:
(§1)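 C. necator H16 strains, each carrying one of 21 transcription factor/inducible promoter–mRFP biosensor plasmids, were grown in minimal medium in 96-well plates (robotic platform). Each was exposed to 46 structurally or metabolically related compounds at 5 mM at 30 °C. OD-normalised RFP fluorescence was read 6 h later and expressed as relative induction (%) = 100 × (FL compound − FL uninduced)/(FL primary inducer − FL uninduced); mean of n=4.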

Assay [2] has as its system AraC/P_araBAD L-arabinose biosensor (pEH176). The description is as above. The protocol:
as §1

The subject of assay [3] is BenM/P_H16_RS09790 benzoate biosensor (pEH148). The assay is described as above. The protocol: as §1
For assay [4], the system named is FdsR/P_H16_RS03165 formate biosensor (pEH134). The description is as above. How it is done:
as §1

Assay [5] concerns GabR/P_H16_RS23655 GABA biosensor (pEH256). Described as above. How it is done:
as §1

The subject of assay [6] is HpdR/P_H16_RS18295 3-hydroxypropanoate biosensor (pEH010). The assay is described as above. How it is done: as §1
Assay [7] relates to KynR/P_H16_RS14030 L-kynurenine biosensor (pEH136). The description is as above. How it is done: as §1
For assay [8], the system named is NahR/P_H16_RS08125 salicylate biosensor (pEH042). The assay is described as above. How it is done: as §1
Assay [9] relates to OapR/P_H16_RS01330 beta-alanine biosensor (pEH147). The description is as above. The protocol:
as §1

Assay [10] relates to PcaQ/P_H16_RS30145 3,4-dihydroxybenzoate biosensor (pEH161). Described as above. How it is done: as §1
In assay [11] the test system is PhgR/P_H16_RS05530 phenylglyoxylate biosensor (pEH155). The description is as above. How it is done: as §1
Assay [12] deals with PhhR/P_H16_RS18365 L-phenylalanine biosensor (pEH137). Described as above. The protocol: as §1
Assay [13] deals with SauR/P_H16_RS13695 sulfonatoacetate biosensor (pEH157). The assay is described as above. The protocol: as §1
In assay [14] the test system is TtdR/P_H16_RS10665 tartrate biosensor (pEH083). The assay is described as above. The protocol: as §1
In assay [15] the test system is XdhR/P_H16_RS05055 xanthine biosensor (pEH154). The description is as above. The protocol:
as §1

Assay [16] relates to heterologous inducible system pEH002 (rhamnose/acrylate/cumate/itaconate set). The assay is described as above. The protocol: as §1
The subject of assay [17] is heterologous inducible system pEH020 (rhamnose/acrylate/cumate/itaconate set). Described as above. How it is done:
as §1

Assay [18] concerns heterologous inducible system pEH040 (rhamnose/acrylate/cumate/itaconate set). Described as above. The protocol:
as §1

In assay [19] the test system is heterologous inducible system pEH086 (rhamnose/acrylate/cumate/itaconate set). Described as above. The protocol: as §1
Assay [20] deals with BadR/P_H16_RS27200 cyclohexanecarboxylate biosensor (pEH159). The description is as above. How it is done: as §1
Assay [21] deals with AcoR/P_H16_RS19445 acetoin biosensor (pEH052). The assay is described as follows: relative induction of RFP reporter vs primary effector; higher = stronger activation. How it is done: (§2)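 Orthogonality screen of 21 primary inducers against 21 transcription factor/inducible promoter–mRFP biosensors in C. necator H16 in minimal medium, robotic 96-well format, 5 mM inducer, 30 °C. OD-normalised RFP fluorescence was read 6 h later and expressed as relative induction (%) = 100 × (FL compound − FL uninduced)/(FL primary inducer − FL uninduced); mean of n=4. Cognate pairs (100% by definition) omitted.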

In assay [22] the test system is AraC/P_araBAD L-arabinose biosensor (pEH176). The assay is described as above. The protocol: as §2
The test system of assay [23] is BadR/P_H16_RS27200 cyclohexanecarboxylate biosensor (pEH159). The description is as above. How it is done: as §2
Assay [24] deals with BenM/P_H16_RS09790 benzoate biosensor (pEH148). The assay is described as above. The protocol: as §2
The subject of assay [25] is FdsR/P_H16_RS03165 formate biosensor (pEH134). The assay is described as above. How it is done: as §2
Assay [26] has as its system GabR/P_H16_RS23655 GABA biosensor (pEH256). The description is as above. The protocol:
as §2

Assay [27] relates to HpdA/P_H16_RS24175 L-tyrosine biosensor (pEH158). The description is as above. How it is done: as §2
Assay [28] deals with NahR/P_H16_RS08125 salicylate biosensor (pEH042). The description is as above. How it is done: as §2
Assay [29] deals with OapR/P_H16_RS01330 beta-alanine biosensor (pEH147). The description is as above. How it is done:
as §2

Assay [30] deals with PcaQ/P_H16_RS30145 3,4-dihydroxybenzoate biosensor (pEH161). The assay is described as above. The protocol: as §2
The test system of assay [31] is PhgR/P_H16_RS05530 phenylglyoxylate biosensor (pEH155). The assay is described as above. The protocol:
as §2

For assay [32], the system named is SauR/P_H16_RS13695 sulfonatoacetate biosensor (pEH157). The assay is described as above. The protocol: as §2
Assay [33] deals with TtdR/P_H16_RS10665 tartrate biosensor (pEH083). Described as above. How it is done:
as §2

In assay [34] the test system is XdhR/P_H16_RS05055 xanthine biosensor (pEH154). Described as above. How it is done: as §2
In assay [35] the test system is heterologous L-rhamnose-inducible system. Described as above. How it is done:
as §2

Assay [36] relates to heterologous acrylate-inducible system. The assay is described as above. How it is done: as §2
Assay [37] concerns heterologous cumate-inducible system. Described as above. The protocol: as §2
For assay [38], the system named is heterologous itaconate-inducible system. The assay is described as above. How it is done:
as §2
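Throughout, for relative induction of RFP reporter vs primary effector (background-corrected): RFP excited at 585 nm with emission read at 620 nm, culture medium blanks subtracted from fluorescence and absorbance prior to normalisation.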

Turning to `O=C(O)[C@@H](O)[C@@H](O)[C@H](O)[C@@H](O)C(=O)O` [glucarate], the “relative induction of RFP reporter” value in [1] was 16.6%; in assay [2], -0.00794%; in assay [3] it was 0.00581%; in assay [4] it was -1.03%; in assay [5], 0.559%; in assay [6] it was 0.059%. Further, the “relative induction of RFP reporter” value in assay [7] is 0.0265%; in assay [8], 0.0258%; in [9], 0.058%; in [10] it was 0.00441%; in assay [11], -0.232%; in assay [12], -0.08%. In addition, the “relative induction of RFP reporter” value was -0.0162% in [13]; -0.0655% in [14]; 0.202% in [15]; 0.0271% in assay [16]; 0.067% in assay [17]; 0.131% in [18]. For the same compound, the “relative induction of RFP reporter” value in assay [19] was determined as 0.127%.
With `Oc1ccccc1O` [catechol], the “relative induction of RFP reporter” value in [1] was 1.82%; in assay [2], -0.00935%; in assay [20], 1.99%; in assay [3], 9.72%; in assay [4], -2.57%; in [5] it was 3.82%. The “relative induction of RFP reporter” value in assay [6] was 0.415%; in assay [7], 0.704%; in assay [8] it was 0.0978%; in [9], -1.89%; in assay [10] it was 0.794%; in assay [11], 0.769%. Also, the “relative induction of RFP reporter” value in assay [12] is -0.0234%; in [13], 0.114%; in [14], 2.09%; in assay [15] it was 0.259%; in [16] it was 0.0302%; in assay [17], -0.684%. In addition, the “relative induction of RFP reporter” value was 4.75% in [18] and -0.178% in assay [19].
On to `C=C(CC(=O)O)C(=O)O` [itaconate], for which the “relative induction of RFP reporter” value is 7.98% in assay [21]; -0.0132% in assay [22]; -0.216% in assay [23]; -0.0396% in assay [24]; -5.89% in assay [25]; -1.61% in assay [26]. Besides, the “relative induction of RFP reporter” value was -0.159% in [27]; 0.0104% in [28]; -0.257% in assay [29]; -0.0579% in assay [30]; -0.453% in assay [31]; 0.0423% in [32]. Further, the “relative induction of RFP reporter” value in assay [33] was -0.0311%; in [34] it was -0.326%; in assay [35] it was 0.00546%; in [36] it was -0.778%; in [37] it was -0.202%.
For the compound `O=C(O)c1ccccc1O` [salicylate], the “relative induction of RFP reporter” value was -1.02% in [21]; -0.0255% in [22]; -0.169% in [23]; 1.72% in [24]; -11.3% in assay [25]; 1.28% in assay [26]. For the same compound, the “relative induction of RFP reporter” value was -0.0712% in assay [27]; -0.51% in assay [29]; -0.391% in assay [30]; -0.369% in [31]; 0.0177% in assay [32]; -0.317% in [33]. For the same compound, the “relative induction of RFP reporter” value in assay [34] was -0.278%; in assay [35], 0.019%; in [36] it was -1.06%; in [37] it was 0.792%; in assay [38] it was -0.0867%.
Take `O=C(O)CC(=O)C(=O)O` [oxaloacetate]: the “relative induction of RFP reporter” value was 0.0874% in [1]; -0.00919% in [2]; -0.0305% in assay [3]; 2.96% in [4]; -0.991% in [5]; 0.0505% in assay [6]. Besides, the “relative induction of RFP reporter” value in assay [7] was -0.384%; in [8], 0.0244%; in assay [9], 0.302%; in [10] it was -0.0492%; in assay [11], -0.502%; in assay [12] it was -0.153%. In addition, the “relative induction of RFP reporter” value in assay [13] was 0.016%; in assay [14], -0.0827%; in [15], -0.199%; in assay [16] it was 0.0189%; in [17], -0.323%; in assay [18] it was -0.91%. Further, the “relative induction of RFP reporter” value in [19] is -0.0639%.
Turning to `O=C(O)C(=O)c1ccccc1` [phenylglyoxylate], the “relative induction of RFP reporter” value is -2.12% in assay [21]; -0.003% in [22]; -0.214% in assay [23]; 16.8% in assay [24]; -2.13% in [26]; -0.159% in [27]. For the same compound, the “relative induction of RFP reporter” value in assay [28] was 0.00691%; in assay [29] it was -1.44%; in [30], -0.114%; in assay [32], 0.0193%; in assay [33] it was -0.379%; in assay [34], -1.19%. The “relative induction of RFP reporter” value in [35] is -0.00891%; in assay [36], -2.28%; in [37], -1.12%; in [38], -0.288%.
Regarding `O=C(O)c1ccc(O)cc1` [4-hydroxybenzoate], the “relative induction of RFP reporter” value in [1] was 0.234%; in assay [2] it was -0.0125%; in assay [3], -0.00462%; in assay [4], 1.94%; in assay [5], -0.622%; in assay [6], 0.357%. Further, the “relative induction of RFP reporter” value in [7] was -0.184%; in [8] it was 0.159%; in [9], -0.798%; in assay [10] it was 212%; in assay [11], -0.153%; in assay [12], -0.483%. Further, the “relative induction of RFP reporter” value is -0.0101% in [13]; 0.895% in assay [14]; -0.191% in assay [15]; 0.0183% in assay [16]; -0.27% in [17]; -0.0264% in assay [18]. The “relative induction of RFP reporter” value in assay [19] was 0.318%.
On to `O=CO` [formate], for which the “relative induction of RFP reporter” value in [21] is -0.63%; in assay [22], -0.0317%; in assay [23], -0.738%; in assay [24] it was 0.0137%; in assay [26] it was -0.53%; in assay [27] it was -0.107%. Further, the “relative induction of RFP reporter” value in [28] was 0.0105%; in [29] it was 0.208%; in [30], -0.0432%; in [31], -0.511%; in assay [32], 0.0555%; in assay [33], 0.287%. Besides, the “relative induction of RFP reporter” value was -0.347% in assay [34]; 0.0165% in [35]; -0.251% in assay [36]; -0.422% in assay [37]; 0.516% in assay [38].
